Screening results (PubChem)
Compounds with a hit are over-represented: about 3.7% of the library has one in this group of screens.
A549 viability: kills or reduces viability of A549 cells in Nrf2 counter-screen | A549 ARE-Fluc cells, CellTiter-Fluor viability, 18-24 h | Potency, µM (highest dose often 46 µM), for the others: at the highest dose activity change, negative = cytotoxicity, most hits filed as inhibitors | actives 0.16% (n = 390,000) | AID 504648; further: on the % scale 0 is the no-effect control and ±100 the full control effect
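A549 ARE_Fluc cells in 5% FBS OPTI-MEM were exposed to compounds in concentration-response for 18-24 h at 37 deg C. Viability was read by CellTiter-Fluor fluorescence (Ex 405/Em 525) after 30 min, before the luciferase read.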
Nrf2 ARE act: activates Nrf2 signaling | AREc32 ARE-luciferase reporter (MCF7-derived line), luminescence, 24 h | Potency, µM (top dose mostly 46.1 µM), for inactives: top-dose activation, hits mostly activators | actives 0.31% (n = 410,000) | AID 624171; further: % of control where 0% means no effect; nearly all actives have a fitted effect of over 65% in size
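Reporter line AREc32 (ARE-Fluc), seeded overnight in OPTI-MEM with 5% FBS; compound pin-transferred, 24 hr at 37 deg C, 5% CO2; luminescent read-out.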
ELG1 DNA repair: blocks ELG1-dependent DNA repair in HEK293T cells | HEK293T ELG1-luciferase reporter, luminescence, 16 h; DNA damage induced by 5-fluorouridine | Potency, µM (doses to about 46.1 µM), inactives show top-dose activity change, negative = inhibition, most hits filed as inhibitors | actives 2.3% (n = 330,000) | AID 504467; further: on the % scale 0 is the no-effect control and ±100 the full control effect; nearly all actives have a fitted effect of over 55% in size
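Reporter activity after DNA damage by 5-fluorouridine is monitored. Compound-treated cells incubate 16 hr at 37 °C, then ONE-Glo is added for 30 min before luminescence reading.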
Nrf2 block: Nrf2 pathway inhibition. A549 ARE-Fluc reporter, luciferase luminescence, 18-24 h. Potency, µM (titrated, usually from 46 µM), inactives show at the highest dose activity change, negative = inhibition, actives largely listed as inhibitors. actives 2.1% (n = 360,000). AID 504444; further: on the % scale 0 is the no-effect control and ±100 the full control effect; nearly all actives have a fitted effect of over 60% in size
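Concentration-response testing used A549 ARE_Fluc cells at 5000 cells/well. Following an 18-24 h compound incubation, viability was read by fluorescence (Ex 405/Em 525) and luciferase output by luminescence.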
* = called active by the depositor; ? = inconclusive; . = no result given; [ ] = remark or other dose. The call rests on the fitted dose curve; in most records, active means well fitted curve in the direction sought with a large enough effect; inconclusive means small, poorly fitted or top-dose-only effect, or another doubt; inactive means no such curve, though single readings can be large; an effect the other way counts as inactive or inconclusive. Potency means the concentration at half of the fitted maximal effect.

SMILES	A549 viability	Nrf2 ARE act	ELG1 DNA repair	Nrf2 block
O=C1CN(C(=O)c2ccc(Br)o2)C(c2ccc(F)cc2)c2cc(F)ccc2N1 (stereo not given)	-19%	2%	?	16µM*
C=CCN1C=CC(=CC=C(C#N)C#N)C=C1	-17%	7%	?	21%
CN(Cc1ccc(OCC(O)CN2CCCCC2)cc1)Cc1ccnc2ccccc12 (stereo not given)	-2%	5%	-20%	5.8µM*
CC1CCc2nc3ccccc3c(C(=O)OCC(=O)N3CCc4ccccc43)c2C1 (stereo not given)	-5%	-1%	18µM*	4%
Cc1cccc(Nc2nc(N)nc(CCl)n2)c1C	?	19%	9.2µM*	10µM*
CC1CCN(c2c(NCC3CCC(C(=O)NCCCc4ccccc4)CC3)c(=O)c2=O)CC1 (stereo not given)	1%	2%	10µM*	-5%
CCCCOc1ccc(Br)cc1CSC(=N)N	-11%	9%	23µM*	?
CC(C)CCCC(C)NC(=O)c1cc(S(=O)(=O)N2CCCCC2)ccc1N1CCOCC1 (stereo not given)	-1%	-1%	11µM*	12%
Cc1ccc(CNC(=O)c2cc3c(-c4ccc(Cl)cc4)nn(C)c3s2)o1	-8%	17%	16µM*	?
Cc1ccc2c(c1)c(=O)c(C(=O)c1ccc3c(c1)OCO3)cn2Cc1ccc(Cl)cc1	-14%	3%	.	23µM*
Clc1ccc2[nH]c3c(N4CCC5(CC4)OCCO5)ncnc3c2c1	-17%	4%	?	21µM*
CC(C)(C)C(=O)Nc1ccc(Sc2ccc([N+](=O)[O-])cc2)cc1	1%	5%	?	16µM*
CC(=O)c1ccc(C(=O)Nc2ccc(N3CCOCC3)cc2)cc1	-5%	-1%	?	-6%
O=C1CCc2cc(NS(=O)(=O)c3ccc(F)cc3)cc3c2N1CCC3	1%	5%	17%	?
COc1cc(/C=C2\SC(N3CCc4ccccc4C3)=NC2=O)cc(OC)c1OC	-2%	0%	18µM*	-11%
Cc1ccc(CN2CC(C(=O)N3CCN(S(=O)(=O)c4cc(C)ccc4C)CC3)CC2=O)cc1 (stereo not given)	-6%	0%	-3%	?
CC(C)NC(=O)c1cnc(N2CCN(c3ccccn3)CC2)c2ccccc12	-8%	0%	?	?
CSc1ccc(CCNC(=O)c2ccc(CS(=O)Cc3ccc(Cl)cc3)o2)cc1 (stereo not given)	-2%	0%	-2%	3%
O=C(CCNS(=O)(=O)c1ccc(F)c(F)c1)NCCN1CCOCC1	-1%	0%	24%	-21%
C=CCC[C@@H](Cc1ccc(F)cc1)C(=O)OC[C@@H](Cc1c[nH]c2ccccc12)NC(=O)[C@@H](CC=C)CC(=O)N(CCO)Cc1ccccc1	?	-2%	?	?
O=C(N/N=C/C(Cl)=C/c1ccccc1)c1ccncc1	-7%	22µM*	7%	-5%
O=C(c1ccc(Cl)cc1)C(CN1CCCC1)c1ccccc1 (stereo not given)	-3%	?	?	-8%
CCOC(=O)c1cccc(NC(=O)c2cc3cc4ccc(C)cc4nc3s2)c1	4%	-1%	.	?
COc1ccc(CNC(=O)CCCN2C(=O)c3cccnc3Oc3ccc(Cl)cc32)cc1	-5%	5%	.	14%
O=C(c1cccc(Cl)c1)N1CCN(CCCc2ccccc2)CC1	-6%	0%	5%	1%
SMILES	A549 viability	Nrf2 ARE act	ELG1 DNA repair	Nrf2 block
O=c1ccc(N=Nc2ccccc2)ccc1O	16µM*	22%	9%	?
CNC(=O)C1CCC(Cn2c(=O)c3sccc3n(CC(=O)NCc3ccc(C)cc3)c2=O)CC1 (stereo not given)	5%	0%	.	?
C=CCC[C@@H](Cc1ccc(F)cc1)C(=O)OC[C@H](C)NC(=O)[C@H](CC=C)CC(=O)N(CCO)Cc1ccccc1	-11%	2%	26µM*	?
Cc1ccc(C)c(N2CCN(CCCNC(=O)c3cnn(-c4cccc(Cl)c4)c3C3CCN(C(=O)OC(C)(C)C)CC3)CC2)c1	?	-1%	.	?
O=C1Nc2ccccc2/C1=N/N=C/c1cccc(O)c1	-5%	24%	15%	-3%
COc1ccc(C(=O)Nc2ccc(S(=O)(=O)N3CCc4ccccc43)cc2)cc1	-10%	3%	.	15µM*
CC[C@]1(c2ccccc2C)ON(c2ccccc2C(F)(F)F)C1=O	1%	4%	6%	1%
OCCCNc1cc(-c2ccnc(Nc3cccc(Cl)c3)n2)ccn1	-10%	-2%	0.58µM*	?
COc1ccc(-c2c(C)nn3c(N4CCN(Cc5ccccc5)CC4)cc(C)nc23)cc1OC	-3%	0%	4.6µM*	4%
CCOC(=O)c1ccccc1NC(=O)CSc1nnc(CC)n2c1cc1occc12	-1%	4%	.	7%
COc1cccc(Cn2ncc3c4sc(C)cc4n(C)c3c2=O)c1	-3%	.	.	-20%
Cc1ccc(C)c(N2CCN(Cc3nnnn3C3CCCCC3)CC2)c1	13%	0%	?	.
CCOC(=O)c1cnc2ccc(OCC)cc2c1NCc1ccccc1OC	12µM*	0%	?	6.5µM*
CCCCc1c(C)nc2c(-c3ccc(Cl)cc3)c(C)[nH]n2c1=O	-6%	0%	.	5.8µM*
COc1ccc(CCNC(=O)c2cc3sc(Cl)cc3n2C)cc1OC	-3%	2%	?	26µM*
Cc1cccc(-n2cc(CNCCc3nc(C)cc(C)n3)c(-c3cccc(F)c3)n2)c1	-6%	-1%	23µM*	-13%
N#Cc1ccc(CN2CCN(C(=O)c3ccc(S(=O)(=O)NCc4ccco4)cc3)CC2)cc1	?	11%	?	8.2µM*
CCOc1ccc(S(=O)(=O)N2CCC(C(=O)NCc3ccncc3)CC2)cc1	0%	-1%	-4%	-6%
CCOC(=O)N1CCC(NC(=O)c2ccc3c(c2)sc2nc(-c4ccccc4)cn23)CC1	0%	5%	3%	-16%
COC(=O)CC1(C(=O)OC)Oc2ccc(Br)cc2C(=O)N1c1cc(Cl)c(Cl)cc1Cl (stereo not given)	1%	6%	16µM*	?
Cc1ccc(-n2cc(C(=O)c3cc(Cl)ccc3O)cc(C#N)c2=O)cc1	1%	4%	-7%	7%
COC(CN(C(=O)CCl)C(C(=O)NC1CCCCC1)c1ccc(Cl)cc1)OC (stereo not given)	-1%	17%	0%	2%
Cc1c(C(=O)NCc2cccnc2)oc2ccc(S(=O)(=O)N3CCC4(CC3)OCCO4)cc12	15%	3%	23µM*	?
COc1ccccc1-c1c(C)nn2c(N3CCN(Cc4ccccc4)CC3)cc(C)nc12	-6%	2%	?	23µM*
CCc1ccc(NC(=O)CSc2nnc(CNC(=O)c3ccco3)o2)cc1	-6%	-1%	0%	1%
O=[N+]([O-])c1ccccc1/C=C/CN1CCN(Cc2ccc3c(c2)OCO3)CC1	17%	3%	-1%	-8%
